Records with an inconclusive call do not appear. Entries that show only a call come without a potency. Values without a mark were called inactive. Active and inactive are the calls of the source. Calls come from the whole dose curve; as a rule, active = well fitted cell-killing curve with a large enough effect; inconclusive = small, poorly fitted or top-dose-only effect, or effect the other way; inactive = no such curve, though single readings can be large or run the other way.
Assay: Viability qHTS for spleen associated tyrosine kinase inhibitor (SYKi) naive MV4-11 cells (AID 1963823); note: nearly all actives have a fitted effect of over 40% in size
Conditions: MV4-11 AML viability, CellTiter-Glo luminescence, 72 h; series mostly up to 45 µM
How it was run: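 SYK inhibitor-naive MV4-11 cells, 500 per well, exposed to compounds for 72 hr at 37 C, 5% CO2. Viability read as CellTiter-Glo luminescence after 10 min at room temperature.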
Potency is the fitted concentration of half-maximal effect.

| SMILES | Potency | viability (% of control) |
| --- | --- | --- |
| C=C1CC[C@H]2C(=C)CC[C@H]3C(=C)C(=O)O[C@@H]3[C@@H]12 | 4.11 µM (active) |  |
| CC1OC(OC2C(OC(=O)[C@]34CCC(C)(C)C[C@H]3C3=CCC5[C@@]6(C)CC[C@H](OC7OC(C(=O)O)C(O)C(O)C7O)C(C)(C)C6CC[C@@]5(C)[C@]3(C)CC4O)OC(CO)C2O)C(O)C(O)C1OC1OCC(O)C(O)C1O (stereo not given in full) |  | 70.8% [at 9.25 µM] |
| CC(O)/C=C/C1OC(=O)CC1Nc1ccc(C(=O)O)cc1 (stereo not given) | inactive |  |
| C=CC1C(OC2OC(CO)C(O)C(O)C2O)OC=C(C(=O)OC)C1CC1CC(=O)CC(CCc2ccc(O)cc2)O1 (stereo not given) | inactive |  |
| COc1ccc(C2(O)c3c(ccc4c3OC(C)(CCC=C(C)C)C=C4)NC(=O)C2OC)cc1 (stereo not given) | inactive |  |
| COc1cc(C)c(C(=O)O[C@H]2[C@@H](OC(C)=O)[C@H](n3ccc(=O)[nH]c3=O)O[C@@H]2CO)c(OC)c1 | inactive |  |
| CC1(C)CC(=O)N(CCCCN2CCN(c3ncccn3)CC2)C(=O)C1 | inactive |  |
| COc1ccc2c(c1)C[C@H](C(=O)Nc1ccc(-c3cn[nH]c3)cc1OCCN(C)C)CO2 | 0.651 µM (active) |  |
| CC(C)C1NC(=O)C(CC2(O)c3ccccc3N3C(=O)C(Cc4ccccc4)NC32)NC1=O (stereo not given) | inactive |  |
| COc1ccc(C(O[C@@H]2O[C@H](CO)[C@@H](O)[C@H](O)[C@H]2O)C(CO)Oc2ccc(/C=C/CO)cc2OC)cc1O (stereo not given in full) | inactive |  |
| C=C1CC[C@@H]2[C@](C)(CO[C@@H]3O[C@H](CO)[C@@H](O)[C@H](O)[C@H]3O)CCC[C@@]2(C)[C@@H]1CCC1=CCOC1=O | inactive |  |
| CC1CCC23COC(=O)C2=CC(O)CC3C1(C)CCC1=CC(O)OC1=O (stereo not given) | inactive |  |
| C[C@@H]1O[C@@H](O[C@H]2[C@H](O)[C@@H](O)[C@H](OC[C@H]3O[C@@H](OC(=O)[C@]45CCC(C)(C)C[C@H]4C4=CCC6[C@@]7(C)CC[C@H](O[C@@H]8OC[C@H](O)[C@H](O[C@@H]9O[C@H](CO)[C@@H](O)[C@H](O)[C@H]9O)[C@H]8O)[C@@](C)(CO)C7CC[C@@]6(C)[C@]4(C)CC5)[C@H](O)[C@@H](O)[C@@H]3O)O[C@@H]2CO)[C@H](O)[C@H](O)[C@H]1O (stereo not given in full) |  | 98% [at 9.25 µM] |
| [N-]=[N+]=N[C@]1(CO)O[C@@H](n2ccc(N)nc2=O)[C@@H](O)[C@@H]1O | inactive |  |
| CC1=CC(=O)C(C(C)C)=CC1=O | inactive |  |
| CC1(C)C(=O)N2c3ccccc3[C@]3(CC(n4cnc5ccccc5c4=O)C(=O)O3)[C@H]2N1O (stereo not given in full) | inactive |  |
| CC(=O)/C=C/C1(O)C(C)=CC(=O)CC1(C)C (stereo not given) | inactive |  |
| CC(=O)/C=C/C1(O)C(C)(C)CC(O)CC1(C)O (stereo not given) | inactive |  |
| C=C[C@@]1(C)CCC2C(=CCC3[C@]2(C)CCC[C@@]3(C)C(=O)O)C1 (stereo not given in full) | inactive |  |
| CN(CCCOc1ccc(Cc2ccccc2)cc1)CCC(=O)O | inactive |  |

| SMILES | Potency | viability (% of control) |
| --- | --- | --- |
| CC1(C)CC2C(O)C3=C(CC(C)(O)C2C1)C(=O)OC3 (stereo not given) | inactive |  |
| C=C1CC[C@@H]2[C@](C)(CO[C@@H]3O[C@H](CO)[C@@H](O)[C@H](O)[C@H]3O)[C@H](O)CC[C@@]2(C)[C@@H]1C/C=C1/C(=O)OC[C@H]1O | inactive |  |
| O=C1OC2(c3ccccc31)c1cc(I)c(O)c(I)c1Oc1c2cc(I)c(O)c1I | inactive |  |
| C[C@@H]1N[C@H]2N(C1=O)c1ccccc1[C@@]2(O)C[C@@H]1C(=O)N[C@@H](C)c2nc3ccccc3c(=O)n21 | inactive |  |
| COc1cccc2cc3c(c(O[C@@H]4O[C@H](CO[C@@H]5O[C@H](CO)[C@@H](O)[C@H](O)[C@H]5O)[C@@H](O)[C@H](O)[C@H]4O)c12)C(C)OC3=O (stereo not given in full) | inactive |  |
| O=C(O)CC1CC(c2ccccc2)=NO1 (stereo not given) | inactive |  |
| CC(C(O)c1ccc(O)cc1)N1CCC(Cc2ccccc2)CC1 (stereo not given) | inactive |  |
| OC/C=C/C=C/[C@H]1Cc2cc(O)cc(O)c2O1 | inactive |  |
| CC1CC=C2C1CC1(O)C(=O)CC2(C)C1(C)CO (stereo not given) | inactive |  |
| NC(=O)Nc1cc(-c2cccc(F)c2)sc1C(=O)NC1CCCNC1 (stereo not given) | inactive |  |
| O=C(O)C(Cc1ccccc1)NC(=O)C1CCCN1 (stereo not given) | inactive |  |
| C[C@@H]1O[C@@H](O[C@H]2[C@@H]3C=CO[C@@H](O[C@@H]4O[C@H](CO)[C@@H](O)[C@H](O)[C@H]4O)[C@@H]3[C@@]3(CO)O[C@@H]23)[C@H](OC(=O)/C=C/c2ccc(O)cc2)[C@H](O)[C@H]1O | inactive |  |
| CC(/C=C/C1(O)C2(C)COC1(C)CC(=O)C2)O[C@@H]1O[C@H](CO)[C@@H](O)[C@H](O)[C@H]1O (stereo not given in full) | inactive |  |
| COC(=O)C1=CO[C@@H](O[C@@H]2O[C@H](CO)[C@@H](O)[C@H](O)[C@H]2O)C2C1C(=O)C[C@H]2C (stereo not given in full) | inactive |  |
| CC1[C@@H](O)[C@@H](O)C2[C@]3(C)C(C[C@H]4OC(=O)[C@H](O)[C@]1(O)[C@@]24C)C(C)(O)C[C@H](O)[C@H]3O (stereo not given in full) | inactive |  |
| COc1cccc(OC)c1-c1nc(C(=O)N[C@@H](CC(C)C)C(=O)O)cn1-c1ccnc2cc(Cl)ccc12 | inactive |  |
| CSCC[C@H](NC(=O)[C@H](CCSC)NC(=O)CNC(=O)[C@H](Cc1ccc(O)cc1)NC(=O)[C@H](Cc1ccccc1)NC(=O)[C@H](CCCN=C(N)N)NC(=O)[C@H](CC(=O)O)NC(=O)[C@@H]1CCCN1C(=O)[C@H](CC(=O)O)NC(=O)[C@@H]1CCCN1C(=O)[C@@H]1CCCN1C(=O)[C@@H](N)CC(=O)O)C(N)=O | inactive |  |
| CC1(C)CC[C@]2(C(=O)O[C@@H]3O[C@H](CO)[C@@H](O)[C@H](O)[C@H]3O)[C@H](O)C[C@]3(C)C(=CCC4[C@@]5(C)CC[C@H](O[C@@H]6OC[C@@H](O)[C@H](O)[C@H]6O)[C@@](C)(C(=O)O)C5CC[C@]43C)[C@@H]2C1 (stereo not given in full) | inactive |  |
| Cc1c(C(=O)Nc2ccc(N3CCC(N4CCOCC4)CC3)c(C#N)c2)cnn1-c1ccc(Cl)cc1 | 0.116 µM (active) |  |
| CC(C)(O)/C=C/CC(C)(O)C1C(O)CC2(C)C3CCC4C(C)(C)C(=O)CCC4(C)C3CCC12C (stereo not given) | inactive |  |
